Assay results from PubChem BioAssay AID1159580 (chemical genetic matrix, 2015).
Hit rate of the full screen: of about 5,500 compounds, about 2,000 (36%) were called active. Another 18% or so got no clear call; they are omitted. Rule as the data show it: active = normalized growth mostly below about 0.91 (no sharp cut-off); inconclusive = no clear call, values can overlap the other calls; inactive = mostly above about 0.92. The list shows a part of the results.

Assay: chemical genetic growth profiling, strain panel (AID 1159580);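 also: tested at 20 µM; growth read once vehicle control cultures reached saturation at 30 °C; 1 = growth at the plate median or of vehicle wells; lower values mean less growth of the strain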
Settings: S. cerevisiae deletion strains, growth OD

Measured: normalized growth

CC(=O)Nc1ccc(S(=O)(=O)c2ccc(NC(C)=O)cc2)cc1
inactive: locus YAL021C, strain ccr4, hits give low values 1.03 | locus YAL026C, strain drs2, hits give low values 1.02 | locus YAL030W, strain snc1, hits give low values 1.02 | locus YBL061C, strain skt5, hits give low values 1.02 | locus YBR009C, strain hhf1, hits give low values 0.997 | locus YBR023C, strain chs3, hits give low values 1.01 | locus YBR171W, strain sec66, hits give low values 1.02 | locus YBR231C, strain swc5, hits give low values 1.02 | locus YBR279W, strain paf1, hits give low values 1.01 | locus YCL011C, strain gbp2, hits give low values 1.01 | locus YCL016C, strain dcc1, hits give low values 0.995 | locus YCL069W, strain vba3, hits give low values 1.02 | locus YCR088W, strain abp1, hits give low values 1.01 | locus YDL005C, strain med2, hits give low values 1.01 | locus YDL040C, strain nat1, hits give low values 1.02 | locus YDR001C, strain nth1, hits give low values 1.02 | locus YDR069C, strain doa4, hits give low values 1.02 | locus YDR137W, strain rgp1, hits give low values 1.03 | locus YDR159W, strain sac3, hits give low values 0.97 | locus YDR195W, strain ref2 1.02 | locus YDR297W, strain sur2, hits give low values 1.01 | locus YDR334W, strain swr1, hits give low values 1.02 | locus YDR335W, strain msn5, hits give low values 1.01 | locus YDR392W, strain spt3, hits give low values 0.998 | locus YEL003W, strain gim4, hits give low values 1.02 | locus YEL037C, strain rad23, hits give low values 1.02 | locus YEL061C, strain CIN8 (second series), hits give low values 1.02 | locus YER015W, strain faa2, hits give low values 1.02 | locus YER016W, strain bim1, hits give low values 0.996 | locus YER111C, strain swi4, hits give low values 1.01 | locus YER155C, strain BEM2 (second series), hits give low values 1.04 | locus YFR010W, strain ubp6, hits give low values 1.01 | locus YGL167C, strain pmr1, hits give low values 1.01 | locus YGL173C, strain kem1, hits give low values 1.02 | locus YGL227W, strain vid30, hits give low values 1.01 | locus YGL240W, strain doc1, hits give low values 1.02 | locus YGL253W, strain hxk2, hits give low values 1 | locus YHR013C, strain ard1, hits give low values 1.03 | locus YHR027C, strain rpn1, hits give low values 1.01 | locus YHR030C, strain SLT2, hits give low values 1.07 | locus YHR079C, strain IRE1, hits give low values 1.09 | locus YHR142W, strain chs7, hits give low values 1.02 | locus YJL092W, strain hpr5, hits give low values 1 | locus YJL095W, strain BCK1 (second series), hits give low values 1.01 | locus YJL095W, strain BCK1, hits give low values 1.01 | locus YJL115W, strain asf1, hits give low values 1.02 | locus YJL129C, strain trk1, hits give low values 0.999 | locus YJL154C, strain vps35, hits give low values 1.02 | locus YJL164C, strain tpk1, hits give low values 1 | locus YJL166W, strain qcr8, hits give low values 1.02 | locus YJL187C, strain SWE1, hits give low values 1.01 | locus YJR066W, strain TOR1, hits give low values 0.988 | locus YKL160W, strain elf1, hits give low values 1.01 | locus YKR026C, strain gcn3, hits give low values 0.999 | locus YKR091W, strain srl3, hits give low values 1.01 | locus YLL001W, strain dnm1, hits give low values 1.01 | locus YLL026W, hits give low values 1.01 | locus YLL041C, strain sdh2, hits give low values 0.997 | locus YLR027C, strain aat2, hits give low values 1 | locus YLR113W, strain HOG1, hits give low values 0.972 | locus YLR221C, strain rsa3, hits give low values 0.987 | locus YLR258W, strain gsy2, hits give low values 1.02 | locus YLR262C, strain YPT6 (second series), hits give low values 1.04 | locus YLR320W, strain mms22, hits give low values 1.03 | locus YLR342W, strain FKS1, hits give low values 1.01 | locus YLR357W, strain rsc2, hits give low values 1.01 | locus YLR370C, strain arc18, hits give low values 1.01 | locus YLR384C, strain iki3, hits give low values 1.01 | locus YML120C, strain ndi1, hits give low values 1.03 | locus YMR058W, strain fet3, hits give low values 1.01 | locus YMR125W, strain sto1, hits give low values 1.01 | locus YMR129W, hits give low values 1.02 | locus YMR205C, strain PFK2, hits give low values 1.01 | locus YMR231W, strain pep5, hits give low values 1.01 | locus YNL071W, strain lat1, hits give low values 1.02 | locus YNL183C, strain NPR1, hits give low values 0.971 | locus YNL209W, strain ssb2, hits give low values 1.01 | locus YNL248C, strain rpa49, hits give low values 1.02 | locus YNL322C, strain KRE1 (second series), hits give low values 1.01 | locus YNR049C, strain mso1, hits give low values 1.01 | locus YOR001W, strain rrp6, hits give low values 1.02 | locus YOR070C, strain gyp1, hits give low values 1.01 | locus YOR080W, strain dia2, hits give low values 1.02 | locus YOR083W, strain WHI5, hits give low values 0.979 | locus YOR106W, strain vam3, hits give low values 1.02 | locus YOR231W, strain MKK1, hits give low values 1.05 | locus YOR265W, strain rbl2, hits give low values 1.01 | locus YOR270C, strain vph1, hits give low values 1.02 | locus YOR290C, strain snf2, hits give low values 1.01 | locus YPL051W, strain arl3, hits give low values 1.01 | locus YPL078C, strain atp4, hits give low values 1.02 | locus YPL106C, strain sse1, hits give low values 1.02 | locus YPL240C, strain hsp82, hits give low values 1 | locus YPL256C, strain CLN2, hits give low values 1.08
